According to the supplement of paper PMC6411743:
± gives the standard deviation of the averaged measurements. About 5,400 targets were measured; listed, in parts, are those with the largest changes and a random draw of the rest.

Compound: Nc1nc2c(ncn2[C@@H]2O[C@H](COP(=O)(O)OP(=O)(O)OP(=O)(O)O)[C@@H](O)[C@H]2O)c(=O)[nH]1 [guanosine triphosphate]
Assay: NP40-soluble protein abundance relative to vehicle (solubility fold change) (ratio); higher = more soluble protein in presence of GTP
Procedure, shortened: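 Eight concentrations, 0.1 to 10 mM, were tested on Jurkat crude lysate for 10 min at room temperature and then 3 min at 37 °C, in three independent experiments. The lysate was solubilised with 0.8% NP40 and benzonase, ultracentrifuged, and the supernatant TMT-labelled for LC-MS/MS. Each value is the fold change against the detergent-processed vehicle in its own replicate, from vsn-normalised intensities.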

Chain of UniProt Q8TDZ2 (Q8TDZ2 whole entry): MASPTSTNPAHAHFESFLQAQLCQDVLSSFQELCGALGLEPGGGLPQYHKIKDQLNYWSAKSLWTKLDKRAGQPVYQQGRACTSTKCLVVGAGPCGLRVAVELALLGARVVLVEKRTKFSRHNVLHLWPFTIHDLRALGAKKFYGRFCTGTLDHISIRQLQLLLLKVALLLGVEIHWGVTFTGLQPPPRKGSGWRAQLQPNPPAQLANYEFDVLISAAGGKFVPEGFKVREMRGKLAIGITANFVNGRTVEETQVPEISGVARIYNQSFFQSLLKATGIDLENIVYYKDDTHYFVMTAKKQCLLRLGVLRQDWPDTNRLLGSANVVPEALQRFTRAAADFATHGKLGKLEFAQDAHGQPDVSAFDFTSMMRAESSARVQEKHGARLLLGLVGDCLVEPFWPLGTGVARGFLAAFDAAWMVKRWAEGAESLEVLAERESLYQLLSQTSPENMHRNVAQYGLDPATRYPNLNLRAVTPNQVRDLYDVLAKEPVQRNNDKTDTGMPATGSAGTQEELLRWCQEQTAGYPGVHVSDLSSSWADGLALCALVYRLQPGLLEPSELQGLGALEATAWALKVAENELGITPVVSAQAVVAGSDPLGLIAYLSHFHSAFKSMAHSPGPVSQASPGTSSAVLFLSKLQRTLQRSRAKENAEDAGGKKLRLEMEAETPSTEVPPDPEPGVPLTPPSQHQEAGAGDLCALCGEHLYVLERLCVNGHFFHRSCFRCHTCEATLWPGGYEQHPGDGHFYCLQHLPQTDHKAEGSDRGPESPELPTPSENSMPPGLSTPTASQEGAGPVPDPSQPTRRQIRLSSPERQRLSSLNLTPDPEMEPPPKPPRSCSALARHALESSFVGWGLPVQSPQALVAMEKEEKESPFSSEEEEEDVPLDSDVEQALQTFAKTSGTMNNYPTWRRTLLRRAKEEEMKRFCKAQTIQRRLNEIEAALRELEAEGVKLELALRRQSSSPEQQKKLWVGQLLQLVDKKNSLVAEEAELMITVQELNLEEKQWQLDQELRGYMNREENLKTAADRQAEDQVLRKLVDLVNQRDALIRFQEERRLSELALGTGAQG
Chain of UniProt Q8N766 (Q8N766 whole entry): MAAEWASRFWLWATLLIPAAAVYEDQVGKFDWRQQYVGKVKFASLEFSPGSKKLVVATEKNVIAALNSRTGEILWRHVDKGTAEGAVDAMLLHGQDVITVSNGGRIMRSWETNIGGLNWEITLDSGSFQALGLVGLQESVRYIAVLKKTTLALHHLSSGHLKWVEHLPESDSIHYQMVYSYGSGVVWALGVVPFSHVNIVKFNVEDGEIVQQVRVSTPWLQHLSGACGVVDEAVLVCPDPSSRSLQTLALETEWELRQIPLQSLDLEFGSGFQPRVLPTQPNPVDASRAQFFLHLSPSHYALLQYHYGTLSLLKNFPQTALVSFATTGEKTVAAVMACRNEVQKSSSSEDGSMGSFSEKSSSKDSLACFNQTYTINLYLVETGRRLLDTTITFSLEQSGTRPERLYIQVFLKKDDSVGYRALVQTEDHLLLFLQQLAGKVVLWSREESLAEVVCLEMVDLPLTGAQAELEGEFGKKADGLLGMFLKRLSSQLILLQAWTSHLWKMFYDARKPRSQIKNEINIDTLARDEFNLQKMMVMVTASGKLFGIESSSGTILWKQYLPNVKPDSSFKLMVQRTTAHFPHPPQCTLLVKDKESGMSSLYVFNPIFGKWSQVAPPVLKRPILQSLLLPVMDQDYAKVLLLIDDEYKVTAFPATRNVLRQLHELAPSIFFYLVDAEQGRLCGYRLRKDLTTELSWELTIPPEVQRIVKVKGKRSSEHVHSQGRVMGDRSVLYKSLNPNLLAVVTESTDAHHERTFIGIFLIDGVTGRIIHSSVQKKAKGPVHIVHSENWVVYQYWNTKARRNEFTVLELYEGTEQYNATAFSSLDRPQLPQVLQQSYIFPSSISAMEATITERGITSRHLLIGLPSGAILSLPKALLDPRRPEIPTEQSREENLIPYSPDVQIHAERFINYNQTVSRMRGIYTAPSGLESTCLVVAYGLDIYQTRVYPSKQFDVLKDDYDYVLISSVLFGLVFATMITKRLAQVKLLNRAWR
Chain of UniProt Q15024 (Q15024 whole entry): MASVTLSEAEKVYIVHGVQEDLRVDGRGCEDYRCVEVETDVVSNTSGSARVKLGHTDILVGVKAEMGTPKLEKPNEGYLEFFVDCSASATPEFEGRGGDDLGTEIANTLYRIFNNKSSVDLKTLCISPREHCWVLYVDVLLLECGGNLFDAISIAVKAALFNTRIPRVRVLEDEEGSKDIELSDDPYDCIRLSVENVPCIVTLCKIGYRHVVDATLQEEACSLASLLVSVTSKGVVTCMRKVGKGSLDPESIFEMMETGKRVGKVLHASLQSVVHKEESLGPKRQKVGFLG
Chain of UniProt Q13619 (Q13619 whole entry): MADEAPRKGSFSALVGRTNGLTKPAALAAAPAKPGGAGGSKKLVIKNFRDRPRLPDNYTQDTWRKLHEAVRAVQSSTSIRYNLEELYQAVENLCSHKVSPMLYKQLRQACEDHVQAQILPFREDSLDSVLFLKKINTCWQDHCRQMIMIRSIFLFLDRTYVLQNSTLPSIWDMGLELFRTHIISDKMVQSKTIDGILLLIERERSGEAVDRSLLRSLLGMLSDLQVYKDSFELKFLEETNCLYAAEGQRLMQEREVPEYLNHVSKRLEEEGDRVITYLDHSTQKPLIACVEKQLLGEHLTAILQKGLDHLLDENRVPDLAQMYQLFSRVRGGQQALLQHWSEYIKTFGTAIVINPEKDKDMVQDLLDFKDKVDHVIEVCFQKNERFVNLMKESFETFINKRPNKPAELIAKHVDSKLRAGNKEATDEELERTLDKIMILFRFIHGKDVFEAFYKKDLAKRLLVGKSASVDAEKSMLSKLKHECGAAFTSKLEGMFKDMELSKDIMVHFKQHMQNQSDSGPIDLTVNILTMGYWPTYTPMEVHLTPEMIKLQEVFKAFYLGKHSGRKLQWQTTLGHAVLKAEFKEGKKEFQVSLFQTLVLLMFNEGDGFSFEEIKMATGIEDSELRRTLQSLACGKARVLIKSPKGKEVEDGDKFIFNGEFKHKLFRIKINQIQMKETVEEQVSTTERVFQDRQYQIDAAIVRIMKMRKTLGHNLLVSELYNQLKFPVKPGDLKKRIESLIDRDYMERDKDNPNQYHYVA
Chain of UniProt Q13347 (Q13347 whole entry): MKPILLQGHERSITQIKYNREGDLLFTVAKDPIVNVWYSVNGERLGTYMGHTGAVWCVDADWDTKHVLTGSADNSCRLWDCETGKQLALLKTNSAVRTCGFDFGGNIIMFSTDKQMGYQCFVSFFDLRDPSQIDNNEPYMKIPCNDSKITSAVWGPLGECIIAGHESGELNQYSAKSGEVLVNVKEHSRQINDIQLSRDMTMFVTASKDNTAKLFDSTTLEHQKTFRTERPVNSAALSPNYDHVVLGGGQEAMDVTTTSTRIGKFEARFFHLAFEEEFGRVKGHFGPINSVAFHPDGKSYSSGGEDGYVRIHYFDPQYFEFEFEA
Chain of UniProt Q8NE71 (Q8NE71 whole entry, one chain of several): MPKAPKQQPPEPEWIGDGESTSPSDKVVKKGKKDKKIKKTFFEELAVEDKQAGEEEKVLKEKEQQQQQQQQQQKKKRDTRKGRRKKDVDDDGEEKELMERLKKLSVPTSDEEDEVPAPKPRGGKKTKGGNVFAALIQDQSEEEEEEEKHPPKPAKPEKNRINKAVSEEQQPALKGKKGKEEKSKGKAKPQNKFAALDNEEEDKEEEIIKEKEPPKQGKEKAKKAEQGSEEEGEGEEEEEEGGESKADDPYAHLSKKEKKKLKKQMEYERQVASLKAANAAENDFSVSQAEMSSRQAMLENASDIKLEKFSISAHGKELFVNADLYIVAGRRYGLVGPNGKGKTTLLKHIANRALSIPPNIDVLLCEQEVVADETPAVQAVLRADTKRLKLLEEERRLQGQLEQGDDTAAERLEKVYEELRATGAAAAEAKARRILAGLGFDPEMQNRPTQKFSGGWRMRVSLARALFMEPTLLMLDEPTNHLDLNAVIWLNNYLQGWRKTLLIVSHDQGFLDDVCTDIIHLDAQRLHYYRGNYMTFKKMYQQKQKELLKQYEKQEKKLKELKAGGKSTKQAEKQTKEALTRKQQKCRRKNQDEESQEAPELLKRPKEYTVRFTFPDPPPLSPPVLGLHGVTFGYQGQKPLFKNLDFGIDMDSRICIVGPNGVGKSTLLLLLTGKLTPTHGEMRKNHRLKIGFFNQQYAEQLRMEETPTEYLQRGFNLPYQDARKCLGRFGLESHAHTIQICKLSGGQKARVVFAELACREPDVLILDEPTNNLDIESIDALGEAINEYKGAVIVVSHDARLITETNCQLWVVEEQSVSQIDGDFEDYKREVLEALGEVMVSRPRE
Chain of UniProt Q9UKM9 (Q9UKM9 whole entry, one chain of several): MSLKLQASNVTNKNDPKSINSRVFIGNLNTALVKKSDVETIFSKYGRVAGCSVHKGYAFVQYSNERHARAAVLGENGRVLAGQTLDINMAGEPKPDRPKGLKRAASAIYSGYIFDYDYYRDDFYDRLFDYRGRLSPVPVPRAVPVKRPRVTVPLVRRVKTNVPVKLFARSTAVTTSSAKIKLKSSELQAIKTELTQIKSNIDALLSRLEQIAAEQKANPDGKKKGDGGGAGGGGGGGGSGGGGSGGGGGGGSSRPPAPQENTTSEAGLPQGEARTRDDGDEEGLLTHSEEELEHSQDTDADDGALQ
Chain of UniProt Q63HQ0 (Q63HQ0 whole entry): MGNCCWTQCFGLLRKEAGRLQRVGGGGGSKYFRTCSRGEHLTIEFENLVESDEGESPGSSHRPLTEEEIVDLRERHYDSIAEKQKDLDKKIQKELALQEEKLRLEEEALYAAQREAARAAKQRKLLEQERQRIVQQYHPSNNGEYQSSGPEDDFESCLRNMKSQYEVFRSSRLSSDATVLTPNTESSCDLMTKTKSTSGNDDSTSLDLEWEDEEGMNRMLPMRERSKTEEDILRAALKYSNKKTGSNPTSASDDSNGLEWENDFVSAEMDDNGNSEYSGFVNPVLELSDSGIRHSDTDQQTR
Chain of UniProt Q16864 (Q16864 whole entry): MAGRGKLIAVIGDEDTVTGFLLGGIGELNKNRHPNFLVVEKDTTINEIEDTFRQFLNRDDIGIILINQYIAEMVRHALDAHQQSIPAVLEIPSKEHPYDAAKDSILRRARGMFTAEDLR

Target	NP40-soluble protein abundance (concentration: 0.1mM)	NP40-soluble protein abundance (concentration: 0.5mM)	NP40-soluble protein abundance (concentration: 1mM)	NP40-soluble protein abundance (concentration: 2mM)	NP40-soluble protein abundance (concentration: 4mM)	NP40-soluble protein abundance (concentration: 6mM)	NP40-soluble protein abundance (concentration: 8mM)	NP40-soluble protein abundance (concentration: 10mM)
DDX51 (UniProt Q8N8A6)	1.07 ± 0.15	1.11 ± 0.05	1.2 ± 0.08	1.35 ± 0.09	1.64 ± 0.085	1.86 ± 0.21	2.05 ± 0.24	2.1 ± 0.15
UniProt Q7Z7K6|Q7Z7K6-3	1.09 ± 0.035	1.08 ± 0.071	1.16 ± 0.013	1.37 ± 0.071	1.69 ± 0.2	2.01 ± 0.27	2.24 ± 0.32	3.21 ± 0.43
SLC44A1 (UniProt Q8WWI5)	0.943 ± 0.066	0.931 ± 0.078	0.926 ± 0.061	0.894 ± 0.093	0.934 ± 0.07	0.879 ± 0.1	0.899 ± 0.1	0.938 ± 0.08
UniProt P60891	1.03 ± 0.072	1.15 ± 0.18	1.18 ± 0.22	1.26 ± 0.25	1.29 ± 0.23	1.3 ± 0.28	1.28 ± 0.27	1.26 ± 0.23
CCDC25 (UniProt Q86WR0)	0.954 ± 0.079	0.939 ± 0.057	0.892 ± 0.051	0.842 ± 0.071	0.855 ± 0.1	0.842 ± 0.084	0.876 ± 0.059	0.863 ± 0.068
UniProt Q12789|Q12789-3	1.08 ± 0.051	1.08 ± 0.093	1.1 ± 0.1	1.13 ± 0.09	1.13 ± 0.1	1.1 ± 0.077	1.1 ± 0.11	1.1 ± 0.11
UniProt Q16864|Q16864-2	0.906 ± 0.02	0.931 ± 0.05	1.032 ± 0.01	1.04 ± 0.067	0.999 ± 0.061	1.02 ± 0.034	0.992 ± 0.073	1.02 ± 0.027
ASCC3 (UniProt Q8N3C0)	1 ± 0.066	1.09 ± 0.026	1.06 ± 0.032	1.16 ± 0.091	1.32 ± 0.17	1.38 ± 0.22	1.53 ± 0.26	1.73 ± 0.27
UniProt Q63HQ0	0.923 ± 0.075	0.935 ± 0.056	0.951 ± 0.099	0.911 ± 0.13	1.02 ± 0.16	0.961 ± 0.12	0.952 ± 0.091	0.972 ± 0.11
Q5QPL9|Q9UKM9-2|Q9UKM9 (UniProt Q9UKM9)	0.927 ± 0.04	1 ± 0.025	1.07 ± 0.14	1.07 ± 0.2	1.07 ± 0.28	1.05 ± 0.25	1.01 ± 0.24	0.949 ± 0.23
UniProt Q13427|E9PG73	0.978 ± 0.092	1.11 ± 0.12	1.18 ± 0.13	1.16 ± 0.098	1.09 ± 0.13	1.12 ± 0.12	1.21 ± 0.18	1.2 ± 0.2
Q5STZ8|Q8NE71 (UniProt Q8NE71)	1.03 ± 0.023	1.02 ± 0.019	0.96 ± 0.053	0.987 ± 0.043	0.993 ± 0.06	0.997 ± 0.046	0.994 ± 0.066	0.984 ± 0.092
UniProt Q12802|Q12802-2|Q12802-4	0.99 ± 0.12	1.01 ± 0.092	1.01 ± 0.099	1 ± 0.12	0.977 ± 0.11	1.04 ± 0.11	1.02 ± 0.1	1.02 ± 0.084
UniProt P78563|P78563-2|P78563-3|P78563-4|P78563-5|P78563-6	1.05 ± 0.12	1.03 ± 0.13	1.007 ± 0.0033	1.07 ± 0.053	1.11 ± 0.044	1.16 ± 0.062	1.15 ± 0.031	1.16 ± 0.1
UniProt Q14789|Q14789-2	1 ± 0.019	0.984 ± 0.041	1.02 ± 0.022	0.989 ± 0.049	0.993 ± 0.026	1 ± 0.035	1.02 ± 0.046	1.01 ± 0.051
UniProt Q12872|Q12872-2	0.979 ± 0.031	1.04 ± 0.027	1.17 ± 0.014	1.24 ± 0.024	1.42 ± 0.016	1.52 ± 0.068	1.7 ± 0.13	1.78 ± 0.13
UniProt P62277	0.945 ± 0.11	0.964 ± 0.11	1.03 ± 0.22	1.02 ± 0.3	0.802 ± 0.25	0.796 ± 0.27	0.626 ± 0.17	0.816 ± 0.29
EIF3I (UniProt Q13347)	1.02 ± 0.04	1.03 ± 0.091	0.993 ± 0.089	1.04 ± 0.15	1.13 ± 0.19	1.26 ± 0.26	1.32 ± 0.23	1.4 ± 0.29
UniProt Q7Z2T5	1.05 ± 0.05	1.09 ± 0.014	1.08 ± 0.035	1.21 ± 0.059	1.32 ± 0.072	1.42 ± 0.08	1.44 ± 0.059	1.57 ± 0.024
UniProt Q53EL6|Q53EL6-2	0.992 ± 0.14	1.08 ± 0.18	1.12 ± 0.24	1.23 ± 0.34	1.45 ± 0.45	1.66 ± 0.47	1.81 ± 0.48	2.16 ± 0.58
ITPK1 (UniProt Q13572)	0.997 ± 0.085	0.965 ± 0.064	0.904 ± 0.095	0.981 ± 0.077	0.981 ± 0.15	0.943 ± 0.18	0.924 ± 0.13	0.953 ± 0.09
CUL4A (UniProt Q13619)	1.07 ± 0.041	1.09 ± 0.077	1.02 ± 0.045	1.03 ± 0.11	0.989 ± 0.09	0.987 ± 0.076	0.987 ± 0.061	0.934 ± 0.042
UniProt Q8N766|Q8N766-2|Q8N766-3|Q8N766-4	1.01 ± 0.055	1.03 ± 0.1	0.938 ± 0.046	0.964 ± 0.12	0.951 ± 0.098	0.926 ± 0.093	0.901 ± 0.015	0.897 ± 0.063
KPNB1 (UniProt Q14974)	0.986 ± 0.053	0.988 ± 0.03	1.01 ± 0.035	0.989 ± 0.037	1.01 ± 0.041	0.993 ± 0.033	1 ± 0.033	0.992 ± 0.028
EXOSC7 (UniProt Q15024)	1.09 ± 0.084	1.01 ± 0.071	1.06 ± 0.086	1.11 ± 0.12	1.26 ± 0.13	1.17 ± 0.12	1.22 ± 0.077	1.18 ± 0.061
UniProt P55884|P55884-2	1.02 ± 0.042	1.07 ± 0.056	1.03 ± 0.068	1.14 ± 0.18	1.29 ± 0.26	1.46 ± 0.33	1.55 ± 0.34	1.75 ± 0.36
P62158 (UniProt P0DP23)	0.715 ± 0.11	0.763 ± 0.14	0.991 ± 0.17	1.12 ± 0.19	1.09 ± 0.21	1.15 ± 0.24	0.939 ± 0.14	1.14 ± 0.11
UniProt Q8WXA9-2	1.02 ± 0.067	1.11 ± 0.044	1.14 ± 0.077	1.12 ± 0.082	1.15 ± 0.067	1.11 ± 0.07	1.18 ± 0.035	1.18 ± 0.1
UniProt Q6NW34|Q6NW34-2	0.848 ± 0.051	0.888 ± 0.08	0.881 ± 0.074	0.85 ± 0.031	0.839 ± 0.071	0.929 ± 0.032	0.871 ± 0.059	0.93 ± 0.012
UniProt Q8TDZ2|Q8TDZ2-4	1.01 ± 0.056	0.965 ± 0.069	0.946 ± 0.021	0.9475 ± 0.0091	0.9237 ± 0.0088	0.899 ± 0.019	0.921 ± 0.016	0.879 ± 0.058
